Shown are actives, neighbours in structure and some others; about 4% of the full set was active somewhere.
Mtb betalactam: beta-lactam sensitization of Mtb H37Rv; inhibition, % at 25 µM; M. tuberculosis H37Rv growth with meropenem, percent inhibition; 330,000 compounds, 0.27% hits; call rule not given here;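 further: growth measured after seven days incubation then overnight dye step; 0% = bacteria only wells and 100% = bacteria with antibiotic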
MazEF act: MazEF (E. coli) toxin RNase activation | 350,000 compounds, 0.32% hits | activation, % at 20 µM | FAM/BHQ RNA-DNA oligo cleavage fluorescence, 5 h | P0AE70; in the data active means activation above about 50%
Target sequence (P0AE70 whole entry, looked up): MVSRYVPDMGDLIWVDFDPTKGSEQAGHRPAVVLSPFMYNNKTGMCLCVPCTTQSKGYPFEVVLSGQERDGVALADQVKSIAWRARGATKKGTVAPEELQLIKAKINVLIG
FBA Mtb inh: Mtb fructose-bisphosphate aldolase inhibition; P9WQA3; 360,000 compounds, 2.3% hits; inhibition, % at 1 µM; purified M. tuberculosis FBA, fluorescence read-out; in the data active means inhibition above about 27%;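 further: 0% = vehicle and 100% = reference inhibitor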
Target sequence (P9WQA3 whole entry, looked up): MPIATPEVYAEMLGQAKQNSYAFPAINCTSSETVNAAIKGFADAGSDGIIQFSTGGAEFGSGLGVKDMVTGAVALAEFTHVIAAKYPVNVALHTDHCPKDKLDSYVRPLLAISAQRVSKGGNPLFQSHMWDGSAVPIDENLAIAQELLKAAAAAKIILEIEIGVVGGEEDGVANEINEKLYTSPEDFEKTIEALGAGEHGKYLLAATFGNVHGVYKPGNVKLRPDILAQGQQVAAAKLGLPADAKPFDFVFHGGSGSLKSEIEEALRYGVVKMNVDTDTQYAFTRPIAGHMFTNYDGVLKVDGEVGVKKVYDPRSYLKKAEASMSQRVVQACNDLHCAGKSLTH
GDH-TPI inh: GDH-TPI coupled enzyme inhibition counter-screen; GDH-TPI coupled enzyme counterscreen, NADH absorbance; inhibition, % at 4.8 µM; 360,000 compounds, 1.2% hits; AID 588335;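 further: 0% = DMSO wells and 100% = wells lacking the enzyme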
CCHF vOTU inh: CCHFV vOTU protease inhibition; Pep-AMC fluorescence; inhibition, % at 11.5 µM; 370,000 compounds, 0.55% hits; AID 651958; further: 0% = vehicle wells with enzyme and 100% = no enzyme wells
Numbers without * were called inactive; ? = inconclusive; . = not tested or not shown; + = active, no number. Unless noted, no stated cut-off is given here; in the data, active means inhibition above about 30%; inactive means the rest.

SMILES	Mtb betalactam	MazEF act	FBA Mtb inh	GDH-TPI inh	CCHF vOTU inh
COc1ccc(C(=O)N(CN2CCCC2=O)c2cc(C)on2)cc1OC	-19	2	2	15	5
CC(C)(C)c1nnc(N/N=C/c2ccccc2)n(N)c1=O	2	10	-1	21	-11
Cc1nc2ccc(NC(=O)c3ccc(F)cc3F)cc2c(=O)[nH]1	.	.	.	.	-7
CN1C(=O)/C(=C/c2ccccc2OCc2ccc(C(=O)O)cc2)NC1=S	-7	-1	2	6	-14
COc1nc(OC)nc(N2CCC(C(=O)NCc3cccc(OC)c3OC)CC2)n1	.	.	.	.	-1
O=[N+]([O-])c1ccc(Nc2nc(N/N=C\c3ccc4c(c3)OCO4)nc(N3CCCCC3)n2)cc1	97	-4	-1	35*	13
COC(=O)c1cc2c(-c3ccccc3)cc3ccccn3c-2c1C(=O)OC	20	-23	-4	35*	7
Oc1[nH]c2ccccc2c1N=Nc1ccccc1F	39	+	-9	1	3
O=C1C(Cl)=C(N2CCN(c3ccccc3[N+](=O)[O-])CC2)C(=O)c2ccccc21	8	20	-7	15	85*
COc1ccc2[nH]c3c(c2c1)CCN[C@]31C(=O)N(C)c2ccc(Br)cc21	.	.	.	.	2
COC(=O)C1=C(O)/C(=C/c2ccc(OCC(=O)Nc3ccc(OC)cc3)cc2)N=C1C	.	1	0	34*	-5
CN(C)CCCNc1oc(/C=C/c2ccccc2)nc1C#N	-5	8	4	15	-9
COC1C(O)CCC2(CO2)C1C1(C)OC1CC=C(C)C (centres undefined)	.	.	.	.	-6
Cc1ccc(NC(=O)[C@@H]2CC(=O)O[C@@H]2c2ccccc2)c(C)c1	.	.	.	.	-2
COc1ccc(C(=O)/C=C/c2ccc(O)cc2)c2c1CC(O)C(C)(C)O2 (centres undefined)	1	-67	-1	33*	1
COc1ccc(NC(=O)c2sc3nc(-c4cccnc4)ccc3c2N)cc1OC	-6	+	-1	43*	-3
O=C(Nc1ccccc1)OCCN1C(=O)CCC12CCC(c1ccccc1)CC2 (centres undefined)	.	.	.	.	5
O=C(CCc1ccccc1)N[C@H]1[C@@H](OC(=O)c2ccc([N+](=O)[O-])cc2)CCC[C@]12C(=O)N(Cc1ccccc1)c1ccccc12	.	.	.	.	-1
CCN(CC)c1ccc(/C=N/n2nnnc2N)c(O)c1	-3	7	1	38*	4
Cc1ccccc1C(=O)Nc1cccc(NC(=O)c2ccc(-c3ccc(Br)cc3)o2)c1	86	-20	-2	34*	13
COc1ccc(C(CNC(=O)COc2ccc(F)cc2Cl)N2CCOCC2)cc1 (centres undefined)	.	1	1	-1	4
CCCCN(CC)CCCNC(=O)c1cc2cc3ccc(OC)cc3nc2o1	-11	2	+	36*	-256
CCN1C(=O)S/C(=C/c2ccsc2)C1=O	5	0	-2	39*	16
Oc1ccc(C=NNc2ccccn2)c(O)c1	.	8	-1	41*	24
C#CCNC(=O)C[C@H]1C(=O)N(CCc2ccc(Cl)cc2)C2=CCCC[C@@]21C(=O)OCC	.	.	.	.	9
SMILES	Mtb betalactam	MazEF act	FBA Mtb inh	GDH-TPI inh	CCHF vOTU inh
O=c1ccc2cc(OC3O[C@H](CO)[C@@H](O)[C@H](O)[C@H]3O)c(O)cc2o1 (some centres undefined)	6	-9	.	20	-266
Cc1ccc(-n2c(SCC(N)=O)nc3c(oc4ccccc43)c2=O)cc1	-3	3	0	-1	5
COc1ccc(Oc2coc3cc(O)ccc3c2=O)cc1	3	-17	17	45*	-12
O=C(/C=C/c1ccc([N+](=O)[O-])cc1)N1CCN(S(=O)(=O)c2cccs2)CC1	1	-14	-1	18	8
CN(C)c1ccc(/C=N/NC(=O)c2nnn(-c3nonc3N)c2CN(C)c2ccccc2)cc1	-3	5	8	31*	-15
CN(C)c1ccc(C#Cc2ccc3cc(CCO)oc(=O)c3c2)cc1	54	48	13	4	.
CC(COc1cc(F)cc(F)c1)CN1CCC(C(O)(c2ccccc2)c2ccccc2)CC1 (centres undefined)	.	.	.	.	-1
CC[n+]1c(/C=C(\C)Nc2ccccc2)sc2ccccc21	-6	6	1	31*	-3
O=C1c2cccc3cccc(c23)C(=O)N1CC1CCN(CC(O)COc2ccc3ccccc3c2)CC1 (centres undefined)	100	-34	5	42*	20
COc1ccc(C(=O)N/N=C\c2coc3ccc(C)cc3c2=O)cc1	-3	75*	2	7	14
Nc1ccc2ccccc2c1[N+](=O)[O-]	.	6	-10	7	6
O=C1CCC2(CCC(c3ccccc3)CC2)N1CCO (centres undefined)	.	.	.	.	6
CCc1ccc(CCNC(=O)OCCCN2CCC3(CCC(C)CC3)C2=O)cc1 (centres undefined)	.	.	.	.	16
CC1(C)S/C(=N/N=C/c2ccco2)NC1=O	11	-12	-1	55*	6
CC1(C)Oc2ccc3ccc(=O)oc3c2/C(=C/N)C1=O	5	-1	1	16	3
Cc1ccc(-c2nc3c(c(=O)[nH]c(=O)n3Cc3ccccc3)n2C)s1	-10	.	.	.	.
O=c1oc(-c2ccccc2)nc2sc3c(c12)CCCC3	62	3	2	15	-2
COc1cc(OC)cc(-c2c(C#Cc3ccsc3)c3cc(-c4ccc(OC)c(F)c4)ccc3n2C)c1	-1	-23	4	32*	3
COC(=O)C12C=C3CC(C)=C3C(=O)N1Cc1[nH]c3ccccc3c1C2 (centres undefined)	.	.	.	.	-7
Oc1[nH]c2ccc(Br)cc2c1N=NC(=S)NCC1CCCO1 (centres undefined)	50	8	-8	36*	0
Cc1cccc(N2CN=c3s/c(=C\c4ccccn4)c(=O)n3C2)c1	1	2	-1	64*	-8
O=C(CSc1nnc(-c2ccccn2)n1-c1ccc(Cl)cc1)Nc1cccc2ccccc12	.	.	.	.	3
CNc1cncc(-c2cccc(NS(C)(=O)=O)c2)n1	.	.	168*	19	-214
CC(C)(C)N1C(=O)NC(=O)/C(=C\c2ccc3c(c2)CCN3CCCCl)C1=O	20	-74	1	32*	-4
N#Cc1nc(-c2ccccc2F)oc1NCCc1ccccn1	-7	21	15	20	-2
CCCCNC(=O)OC1CCC12CCC(c1ccccc1)CC2 (centres undefined)	.	.	.	.	8
